# Measurements: PubChem BioAssay
# Active and inactive are the calls of the source. Unless noted, the rule behind the calls is not given here.
# Columns and labels:
# [1] = A549 cell viability effects, profiling panel, calcein-AM fluorescence, 48 h, basal (AID 1162); conditions: higher = more signal; note: test concentration not given here
# [2] = adipocyte viability effects, profiling panel, cell-based, 3T3-L1 adipocytes, calcein-AM fluorescence, 48 h, basal (AID 1163); conditions: 3T3-L1 adipocytes viability, higher = more signal; note: test concentration not given here
# [3] = HepG2 cell viability effects, profiling panel, calcein-AM fluorescence, 48 h, basal (AID 1164); conditions: higher = more signal; note: test concentration not given here
# [4] = MM1S cell viability effects, profiling panel, calcein-AM fluorescence, 48 h, basal (AID 1165); conditions: higher = more signal;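 note: viability of MM1S multiple myeloma cells under basal unstimulated conditions; test concentration not given here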
# [5] = basal RPMI8226 viability, no added stimulus, profiling panel, cell-based, calcein-AM fluorescence, 48 h, PK04 Diversity Set (AID 1166); conditions: RPMI8226 myeloma viability, higher = more signal;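 note: cells grown under basal conditions without added stimulus; test concentration not given here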
# [6] = basal HepG2 mitochondrial membrane potential changes, profiling panel, cell-based, JC-1 fluorescence, 24 h, 100 nL compound (AID 1167); conditions: higher = more signal; note: test concentration not given here
# [7] = basal 3T3-L1 adipocyte mitochondrial potential changes, profiling panel, cell-based, JC-1 fluorescence, 3T3-L1 adipocytes, 24 h, 100 nL compound (AID 1168); conditions: JC-1 mitochondrial fluorescence, higher = more signal, called active from +8 up or from −8 down; note: test concentration not given here
# [8] = basal RPMI8226 mitochondrial membrane potential changes, profiling panel, cell-based, JC-1 fluorescence, 24 h, 100 nL compound (AID 1169); conditions: RPMI8226 myeloma, JC-1 mitochondrial potential fluorescence, higher = more signal; note: test concentration not given here
# [9] = basal MM1S mitochondrial membrane potential changes, profiling panel, cell-based, JC-1 fluorescence, 24 h, 100 nL compound (AID 1170); conditions: higher = more signal; note: test concentration not given here
# [10] = A549 lung cancer cell viability effects, profiling panel, resazurin fluorescence, 24 h, PK04 Diversity Set (AID 1171); conditions: higher = more signal, called active from +8 up or from −8 down; note: test concentration not given here
# [11] = HepG2 liver cancer cell viability effects, profiling panel, resazurin fluorescence, 24 h, PK04 Diversity Set (AID 1172); conditions: higher = more signal; note: test concentration not given here
# [12] = basal S. cerevisiae growth modulation, no modifier, primary screen, OD600, strain BY4716, 24 h, basal condition (AID 1173); conditions: OD600, 24 h, higher = more signal, called active from +8 up or from −8 down
# [13] = MM1S myeloma cell viability, profiling panel, resazurin fluorescence, basal, 24 h, PK04 Diversity Set (AID 1174); conditions: higher = more signal, called active from +8 up or from −8 down;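 note: MM1S multiple myeloma cell line; test concentration not given here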
# [14] = target: Dihydroorotate dehydrogenase (quinone), mitochondrial (Plasmodium falciparum (isolate 3D7)) (UniProt Q08210); experiment: PfDHODH enzyme inhibitors, primary screen, biochemical, C-terminal His tag, absorbance 600 nm (AID 1175); conditions: DCIP absorbance 600 nm, higher = more signal, called active from +8 up or from −8 down;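 note: recombinant parasite enzyme with a five histidine tag at its C terminus; test concentration not given here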
# [15] = P. aeruginosa biofilm formation inhibitors, primary screen, strain PAO1, LB-PBS medium, absorbance 600 nm (AID 1176); note: test concentration not given here; conditions: P. aeruginosa PAO1 growth/biofilm, A600, 12 h; higher = more signal
# [16] = S. cerevisiae RM11-1a growth modifiers, primary screen, strain RM11-1a, OD600, basal, 24 h (AID 1177); conditions: OD600, 24 h, higher = more signal, called active from +8 up or from −8 down;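 note: cultures grown under basal conditions with no added stressor; test concentration not given here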
# [17] = E. coli acrAB mutant growth effects, primary screen, E. coli filamentation inducers, strain DRC39, OD650, 24 h (AID 1178); conditions: higher = more signal, called active from +8 up or from −8 down;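 note: growth measured as culture turbidity by optical density at 650 nm; test concentration not given here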
# [18] = E. coli acrAB mutant growth effects, primary screen, E. coli filamentation inducers, strain DRC39, OD650, 48 h (AID 1179);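 note: screen aims at cell division blockers that make cells filament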; conditions: E. coli DRC39 delta-acrAB growth, higher = more signal, called active from +8 up or from −8 down
# [19] = RPMI8226 myeloma cell viability, profiling panel, resazurin fluorescence, basal, 24 h, PK04 Diversity Set (AID 1180); conditions: higher = more signal;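 note: RPMI8826 multiple myeloma cell line at 5000 cells per well; test concentration not given here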
# [20] = target: E3 ubiquitin-protein ligase XIAP (Homo sapiens) (UniProt P98170); experiment: XIAP binders, primary screen, biophysical, small-molecule microarray, fluorescence 635 nm (AID 1181); conditions: small-molecule microarray binding, higher = more signal;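 note: score merges 667 nm emission and signal to noise over triplicate slides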
# E3 ubiquitin-protein ligase XIAP (Homo sapiens), sequence (P98170 whole entry, looked up): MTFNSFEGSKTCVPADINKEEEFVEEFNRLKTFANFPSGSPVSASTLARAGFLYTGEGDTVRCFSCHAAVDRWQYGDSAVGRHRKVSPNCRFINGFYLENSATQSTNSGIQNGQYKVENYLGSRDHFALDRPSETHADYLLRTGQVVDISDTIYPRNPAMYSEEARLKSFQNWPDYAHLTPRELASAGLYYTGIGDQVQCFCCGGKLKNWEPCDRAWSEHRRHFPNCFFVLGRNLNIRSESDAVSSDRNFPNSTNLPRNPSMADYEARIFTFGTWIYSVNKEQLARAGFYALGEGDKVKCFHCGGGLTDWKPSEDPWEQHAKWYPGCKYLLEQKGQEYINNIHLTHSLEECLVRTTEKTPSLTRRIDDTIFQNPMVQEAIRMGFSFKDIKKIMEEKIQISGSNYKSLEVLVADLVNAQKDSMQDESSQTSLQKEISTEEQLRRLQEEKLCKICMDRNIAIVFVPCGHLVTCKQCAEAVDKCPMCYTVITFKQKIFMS
# Dihydroorotate dehydrogenase (quinone), mitochondrial (Plasmodium falciparum (isolate 3D7)), sequence (Q08210 whole entry, looked up): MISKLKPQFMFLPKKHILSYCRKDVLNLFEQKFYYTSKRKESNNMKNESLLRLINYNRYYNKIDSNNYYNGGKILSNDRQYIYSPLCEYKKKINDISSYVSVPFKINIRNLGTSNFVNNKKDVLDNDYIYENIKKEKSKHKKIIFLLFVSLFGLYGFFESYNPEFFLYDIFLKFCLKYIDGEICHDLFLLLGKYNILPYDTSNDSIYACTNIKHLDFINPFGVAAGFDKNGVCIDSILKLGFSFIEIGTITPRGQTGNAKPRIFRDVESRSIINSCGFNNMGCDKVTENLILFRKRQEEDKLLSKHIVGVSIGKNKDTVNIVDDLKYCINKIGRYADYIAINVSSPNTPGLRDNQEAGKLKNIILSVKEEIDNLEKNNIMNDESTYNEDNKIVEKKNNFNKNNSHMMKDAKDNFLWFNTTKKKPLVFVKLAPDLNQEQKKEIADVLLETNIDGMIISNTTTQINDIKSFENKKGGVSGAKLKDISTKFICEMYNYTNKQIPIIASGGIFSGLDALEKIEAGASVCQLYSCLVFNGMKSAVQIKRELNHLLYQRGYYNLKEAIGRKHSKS
Structure (SMILES),z-score [1],z-score [2],z-score [3],z-score [4],z-score [5],z-score [6],z-score [7],z-score [8],z-score [9],z-score [10],z-score [11],z-score [12],z-score [13],composite z-score [14],z-score [15],z-score [16],z-score [17],z-score [18],z-score [19],composite z-score [20]
O=C1O[C@H](c2ccccc2)[C@H](c2ccccc2)N2[C@H]1[C@@H](C(=O)NC[C@H](O)c1ccccc1)[C@]1(C(=O)Nc3ccc(C#CCCO)cc31)[C@H]2c1ccc(OCCO)cc1,1.12,1.25,1.49,-0.156,0.868,-0.274,-0.0786 (inactive),-0.165,-0.389,-0.0659 (inactive),-0.468,1.62 (inactive),-0.0793 (inactive),-1.33 (inactive),2.31 (inactive),3.46 (inactive),0.541 (inactive),0.721 (inactive),-0.821,0.283
COC(=O)[C@@]1(Cc2ccc(OC)cc2)[C@H]2c3cc(C(=O)N(C)C)n(Cc4ccc(Cl)c(C(F)(F)F)c4)c3C[C@H]2CN1C(=O)c1ccccc1,-0.585,-0.88,-0.585,-1.93,-2.39,0.765,-0.938 (inactive),-0.652,-1.69,-1.83 (inactive),-1.21,1.86 (inactive),-2.74 (inactive),0.381 (inactive),0.812 (inactive),0.673 (inactive),-0.505 (inactive),-0.0176 (inactive),-2.7,0.216
CCCC[C@@H](O)C1=C(COc2ccccc2)C[C@H]2C(=O)N(C)C(=O)[C@H]2[C@H]1CO,0.683,0.0659,1.54,0.196,0.131,1.11,0.56 (inactive),0.547,-2.03,-0.703 (inactive),-0.0624,-3.78 (inactive),0.147 (inactive),-1.85 (inactive),0.613 (inactive),-3.3 (inactive),1.6 (inactive),1.41 (inactive),0.296,-0.127
C[C@H]1NC(=O)[C@@]23C(=O)N[C@@H](Cc4ccccc4)C2[C@H](C)[C@@]2(C)O[C@H]2C3/C=C/C/C=C\CNC(=O)[C@H](Cc2ccccc2)NC1=O (stereo not given in full),-0.518,0.76,-0.607,0.401,-0.45,0.88,-0.588 (inactive),0.331,1.02,0.0548 (inactive),-0.466,0.303 (inactive),-0.0253 (inactive),0.226 (inactive),1.24 (inactive),1.31 (inactive),0.513 (inactive),0.32 (inactive),0.0583,0.104
C=CC[C@]1(C(=O)O)COC(c2ccc(OCCCO)cc2)=N1,0.083,-0.206,-0.148,-0.0046,-0.571,0.0919,0.224 (inactive),-0.0187,-0.116,-0.408 (inactive),0.264,0.32 (inactive),0.546 (inactive),0.146 (inactive),0.37 (inactive),-0.643 (inactive),-0.353 (inactive),-0.201 (inactive),-0.1,0.1
C=C(C)[C@@H]1CC=C(C(O)C2C=CC3C(=O)N(c4ccccc4)C(=O)C3N2Nc2ccccc2F)CC1 (stereo not given in full),-0.644,-0.466,0.27,-2.18,0.123,-1.05,-1.74 (inactive),-0.872,-0.043,-0.35 (inactive),-0.91,0.966 (inactive),-0.773 (inactive),1.63 (inactive),1.51 (inactive),2.01 (inactive),-0.96 (inactive),-0.829 (inactive),-1.09,0.0806
[N-]=[N+]=NCc1ccccc1[C@@H]1OC(c2ccc(OCCCO)cc2)=N[C@]1(CCS(=O)(=O)c1ccccc1)C(=O)NCC(O)CO (stereo not given in full),1.3,0.273,1.4,0.481,1.67,-0.142,0.0693 (inactive),-0.0493,-0.198,-0.911 (inactive),-0.618,-0.543 (inactive),-0.121 (inactive),-0.716 (inactive),0.563 (inactive),-0.397 (inactive),0.488 (inactive),1.2 (inactive),-0.471,0.0731
COC(=O)[C@@]1(Cc2ccc(OC)cc2)[C@H]2c3cc(C(=O)N(C)C)n(CCO)c3C[C@H]2CN1C(=O)c1ccccc1,-1.58,0.611,-0.516,-1.25,-0.755,-0.133,-1.36 (inactive),-0.577,-0.327,-0.0699 (inactive),-0.822,0.474 (inactive),-1.23 (inactive),-0.462 (inactive),0.33 (inactive),-0.562 (inactive),-0.748 (inactive),-0.173 (inactive),-0.915,0.0223
